# Results as given in PubChem BioAssay (Tox21).
# Inconclusive results are not listed. A call without a number means that no potency is given here. A number with no mark means an inactive call. Active and inactive are the calls of the source. Unless noted, the call rests on the fitted dose curve; in most records, active means well fitted curve in the direction sought with a large enough effect in the repeat runs; inconclusive means weak or mixed curves; inactive means no such curve, though single readings can be large; an effect the other way counts as inactive or inconclusive.
# Experiments:
# [1] = qHTS assay to identify small molecule antagonists of the estrogen related receptor (ERR) signaling pathway from Tox21 library - cell viability counter screen (AID 1224834); further: nearly all actives have a fitted effect of over 30% in size
# In short: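 In this quantitative HTS format, ERR cells receive compounds in DMSO and are incubated for 17.5 h at 37 C. Live-cell protease activity is then detected with CellTiter-Fluor.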
# [2] = target: Luciferin 4-monooxygenase (Photinus pyralis) (UniProt P08659); experiment: qHTS assay to identify small molecule inhibitors of firefly luciferase (AID 1224835); further: nearly all actives have a fitted effect of over 25% in size; further: potency means the concentration at half of the fitted maximal effect; on activity change, negative = inhibition: series mostly up to about 120 µM
# In short: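 Biochemical qHTS: compounds run as interplate titrations against purified firefly enzyme, with D-luciferin and ATP each at its KM concentration. Light output recorded by CCD imaging.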
# [3] = qHTS assay to identify small molecule agonists of the constitutive androstane receptor (CAR) signaling pathway - cell viability counter screen (AID 1224836); further: series mostly up to about 92 µM; nearly all actives have a fitted effect of over 45% in size
# In short: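 Cells were seeded and incubated 4 hrs. Compounds were added across 15 concentrations together with PK11195 at 0.75 uM final. Plates were incubated 23 hrs at 37 C. CellTiter-Fluor was added and fluorescence measured.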
# [4] = qHTS assay to identify small molecule antagonists of the constitutive androstane receptor (CAR) signaling pathway - cell viability counter screen (AID 1224837); further: series mostly up to about 92 µM; nearly all actives have a fitted effect of over 45% in size
# In short: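 In quantitative HTS format, compounds at 15 concentrations were applied to HepG2 cells double-transfected with hCAR and CYP2B6-2.2kb under 50 nM CITCO stimulation; live-cell protease activity was read after 23 hr via CellTiter-Fluor.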
# [5] = target: Nuclear receptor subfamily 1 group I member 3 (Homo sapiens) (UniProt Q14994); experiment: qHTS assay to identify small molecule antagonists of the constitutive androstane receptor (CAR) signaling pathway (AID 1224838); further: nearly all actives have a fitted effect of over 40% in size
# In short: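 CITCO-stimulated (50 nM final) HepG2 cells stably transfected with hCAR and CYP2B6-2.2kb luciferase were exposed to compounds at 15 concentrations for 24 h at 37 C/5% CO2. A luciferase reagent was added and luminescence recorded after 30 min.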
# [6] = target: Nuclear receptor subfamily 1 group I member 3 (Homo sapiens) (UniProt Q14994); experiment: qHTS assay to identify small molecule agonists of the constitutive androstane receptor (CAR) signaling pathway (AID 1224839); further: nearly all actives have a fitted effect of over 15% in size; further: potency means the concentration at half of the fitted maximal effect;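 on activation: HepG2 cells stably carrying human CAR and a CYP2B6 luciferase reporter; series mostly up to about 92 µM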
# In short: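 Cells were plated and incubated 4 hrs, then dosed with compounds at 15 concentrations. PK11195 was added to 0.75 uM final. After 24 hrs at 37 C, luciferase luminescence was measured.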
# [7] = qHTS assay to identify small molecule antagonists of the estrogen related receptor signaling pathway with the pleiotropic PPARgamma coactivator (PGC) from Tox21 10K library - cell viability counter screen (AID 1224840; active means well fitted cell-killing curve with a large enough effect in the repeat runs, not every such curve was filed as active; further: nearly all actives have a fitted effect of over 40% in size)
# In short: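 Viability counter screen, PGC/ERR cells: 17.5 h compound exposure at 37 C, CellTiter-Fluor fluorescence endpoint.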
# [8] = qHTS assay to identify small molecule antagonists of the estrogen related receptor signaling pathway with the pleiotropic PPARgamma coactivator (PGC) from Tox21 10K library (AID 1224841; call rule not given here; further: series mostly up to about 92 µM; actives are mostly falling curves and most rising ones were filed inactive; nearly all actives have a fitted effect of over 50% in size)
# In short: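 In the PGC/ERR line, DMSO solutions of test chemicals are pin-delivered to 2,000 cells/well six hours after dispensing. Following eighteen hours' incubation, One-Glo reagent is added and luminescence recorded.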
# [9] = qHTS assay to identify small molecule agonists of the estrogen related receptor signaling pathway with the pleiotropic PPARgamma coactivator (PGC) from Tox21 10K library (AID 1224842); further: nearly all actives have a fitted effect of over 15% in size
# In short: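 PGC/ERR reporter cell line, 2,000 cells per well, incubated 6 h at 37 C before 23 nL compound in DMSO was added. After 18 h at 37 C, One-Glo luminescence read following 30 min at room temperature.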
# [10] = target: Thyrotropin receptor (Homo sapiens) (UniProt P16473); experiment: qHTS assay to identify small molecule agonists of the thyroid stimulating hormone receptor (TSHR) signaling pathway (AID 1224843; calls by dose curve; further: nearly all actives have a fitted effect of over 45% in size)
# In short: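 HEK293/TSHR, 800 cells/well; cpd 30 min RT; add cAMP-d2 + anti-cAMP-cryptate, 1 h RT; fluorescence read on plate reader. 15-pt titration, n=3.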
# Luciferin 4-monooxygenase (Photinus pyralis), sequence (P08659 whole entry, looked up): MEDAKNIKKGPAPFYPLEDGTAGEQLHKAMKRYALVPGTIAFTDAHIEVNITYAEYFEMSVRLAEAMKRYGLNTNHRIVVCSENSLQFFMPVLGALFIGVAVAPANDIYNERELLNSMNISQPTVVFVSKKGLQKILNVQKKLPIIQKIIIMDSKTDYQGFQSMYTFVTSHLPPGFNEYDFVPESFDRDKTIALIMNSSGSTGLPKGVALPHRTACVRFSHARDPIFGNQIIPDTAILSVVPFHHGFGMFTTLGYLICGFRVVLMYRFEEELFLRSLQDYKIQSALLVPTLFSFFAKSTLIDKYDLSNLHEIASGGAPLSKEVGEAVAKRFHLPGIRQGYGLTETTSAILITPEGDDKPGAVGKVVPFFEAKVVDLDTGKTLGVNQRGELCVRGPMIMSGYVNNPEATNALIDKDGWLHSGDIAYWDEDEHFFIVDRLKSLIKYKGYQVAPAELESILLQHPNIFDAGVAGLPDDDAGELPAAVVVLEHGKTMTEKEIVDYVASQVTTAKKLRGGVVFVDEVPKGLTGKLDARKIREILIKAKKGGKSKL
# Nuclear receptor subfamily 1 group I member 3 (Homo sapiens), sequence (Q14994 whole entry, looked up): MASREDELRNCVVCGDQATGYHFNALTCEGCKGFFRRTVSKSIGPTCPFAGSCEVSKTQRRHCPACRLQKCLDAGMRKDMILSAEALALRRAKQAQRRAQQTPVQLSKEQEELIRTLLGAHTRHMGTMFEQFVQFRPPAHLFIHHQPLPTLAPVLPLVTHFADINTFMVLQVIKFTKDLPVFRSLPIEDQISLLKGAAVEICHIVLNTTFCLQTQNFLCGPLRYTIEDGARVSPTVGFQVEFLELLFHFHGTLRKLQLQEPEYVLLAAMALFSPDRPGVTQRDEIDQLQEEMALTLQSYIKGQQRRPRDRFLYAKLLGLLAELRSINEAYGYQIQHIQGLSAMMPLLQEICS
# Thyrotropin receptor (Homo sapiens), sequence (P16473 whole entry, looked up): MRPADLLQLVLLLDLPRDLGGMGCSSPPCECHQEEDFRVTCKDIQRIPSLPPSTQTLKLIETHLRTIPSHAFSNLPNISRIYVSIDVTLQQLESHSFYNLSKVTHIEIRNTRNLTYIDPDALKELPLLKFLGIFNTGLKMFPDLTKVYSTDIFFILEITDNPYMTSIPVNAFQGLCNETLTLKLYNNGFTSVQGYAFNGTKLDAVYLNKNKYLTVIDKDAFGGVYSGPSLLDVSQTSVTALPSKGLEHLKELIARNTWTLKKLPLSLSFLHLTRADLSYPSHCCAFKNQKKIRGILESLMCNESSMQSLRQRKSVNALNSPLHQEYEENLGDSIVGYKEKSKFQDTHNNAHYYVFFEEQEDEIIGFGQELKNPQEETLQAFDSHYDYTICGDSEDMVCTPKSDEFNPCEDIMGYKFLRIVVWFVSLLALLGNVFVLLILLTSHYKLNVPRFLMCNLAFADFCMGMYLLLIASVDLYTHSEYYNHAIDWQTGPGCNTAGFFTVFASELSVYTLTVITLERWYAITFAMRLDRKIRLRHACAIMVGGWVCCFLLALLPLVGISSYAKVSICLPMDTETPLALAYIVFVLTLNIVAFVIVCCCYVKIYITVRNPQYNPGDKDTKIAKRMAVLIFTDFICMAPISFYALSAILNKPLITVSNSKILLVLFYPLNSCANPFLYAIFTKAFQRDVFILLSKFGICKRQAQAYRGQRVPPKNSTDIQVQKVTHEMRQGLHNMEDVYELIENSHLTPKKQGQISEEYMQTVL
smiles,measurement,setting,value
CNC(=O)NC(O)C(Cl)(Cl)Cl (centres undefined),Potency,[1],inactive
same,Potency,[2],inactive
same,Potency,[3],inactive
same,Potency,[4],inactive
same,Potency,[5],inactive
same,Potency,[6],inactive
same,Potency,[7],inactive
O=C(NC(=O)c1c(F)cccc1F)Nc1cc(Cl)c(F)c(Cl)c1F,Potency,[1],inactive
same,Potency,[2],inactive
same,Potency,[3],inactive
same,Potency,[4],inactive
same,Potency,[5],inactive
same,Potency,[6],inactive
same,Potency,[7],inactive
CC(=O)OCC1=C(C(=O)O)N2C(=O)[C@@H](N)[C@H]2SC1,"viability change, negative = cytotoxic",[1],3.81% [at 19 µM]
same,"activity change, negative = inhibition",[2],5.1% [at 23.6 µM]
same,"viability change, negative = cytotoxic",[3],12.6% [at 19 µM]
same,"activity change, negative = cytotoxicity",[4],5.22% [at 19 µM]
same,"activity, negative = inhibition",[5],0.319% [at 19 µM]
same,activation,[6],4.04% [at 19 µM]
same,"viability change, negative = cytotoxic",[7],9.03% [at 19 µM]
same,"activity, negative = inhibition",[8],-8.84% [at 19 µM]
same,activation,[9],-2.61% [at 19 µM]
CCOC1Oc2ccc(OS(C)(=O)=O)cc2C1(C)C (centres undefined),Potency,[1],inactive
same,Potency,[2],inactive
same,Potency,[3],inactive
same,Potency,[4],inactive
same,Potency,[5],inactive
same,Potency,[6],30.4 µM (active)
same,Potency,[7],inactive
O=C(Cl)OCc1ccccc1,Potency,[1],inactive
same,Potency,[2],inactive
same,Potency,[3],inactive
same,Potency,[4],inactive
same,Potency,[5],inactive
same,Potency,[6],inactive
same,Potency,[7],inactive
same,Potency,[8],inactive
same,Potency,[9],inactive
CON(C)C(=O)Nc1ccc(Br)c(Cl)c1,Potency,[1],inactive
same,Potency,[2],39.9 µM (active)
same,Potency,[3],inactive
same,Potency,[4],inactive
same,Potency,[5],inactive
same,Potency,[6],48.6 µM (active)
same,Potency,[7],inactive
same,Potency,[8],inactive
same,Potency,[9],inactive
C[C@@H](N)[C@@H](O)c1ccccc1,Potency,[1],inactive
same,Potency,[2],inactive
same,Potency,[3],inactive
same,Potency,[4],inactive
same,Potency,[5],inactive
same,Potency,[6],inactive
same,Potency,[7],inactive
same,Potency,[10],inactive
CC1N=C(N)OC1c1ccccc1 (centres undefined),Potency,[1],inactive
same,Potency,[2],inactive
same,Potency,[3],inactive
same,Potency,[4],inactive
same,Potency,[5],inactive
same,Potency,[6],inactive
same,Potency,[7],inactive
same,Potency,[10],inactive
NNCc1ccccc1,Potency,[1],inactive
same,Potency,[2],10.2 µM (active)
same,Potency,[3],inactive
same,Potency,[4],inactive
same,Potency,[5],inactive
same,Potency,[6],62.3 µM (active)
same,Potency,[7],inactive
same,Potency,[10],inactive
Cc1cc(OC(=O)N(C)C)nn1C(=O)N(C)C,Potency,[1],inactive
same,Potency,[2],inactive
same,Potency,[3],inactive
same,Potency,[4],inactive
same,Potency,[5],inactive
same,Potency,[6],inactive
same,Potency,[7],inactive
same,Potency,[10],inactive
C[C@]12C=CC(=O)C=C1CC[C@@H]1[C@@H]2CC[C@@]2(C)[C@H]1CC[C@]2(C)O,Potency,[1],inactive
same,Potency,[2],inactive
same,Potency,[3],inactive
same,Potency,[4],inactive
same,Potency,[5],inactive
same,Potency,[6],inactive
same,Potency,[7],inactive
same,Potency,[8],inactive
same,Potency,[9],inactive
same,Potency,[10],inactive
CCCCCCC1CCOC1=O (centres undefined),Potency,[1],inactive
same,Potency,[2],inactive
same,Potency,[3],inactive
same,Potency,[4],inactive
same,Potency,[5],inactive
same,Potency,[6],inactive
same,Potency,[7],inactive
same,Potency,[8],inactive
same,Potency,[9],inactive
same,Potency,[10],inactive
O=C(Cl)c1ccccc1,Potency,[1],inactive
same,Potency,[2],inactive
same,Potency,[3],inactive
same,Potency,[4],inactive
same,Potency,[5],inactive
same,Potency,[6],inactive
same,Potency,[7],inactive
same,Potency,[8],inactive
same,Potency,[9],inactive
same,Potency,[10],inactive
CCN(CC)CCOC(=O)C(O)(c1ccccc1)c1ccccc1,Potency,[1],inactive
same,Potency,[2],inactive
same,Potency,[3],inactive
same,Potency,[4],inactive
same,Potency,[5],inactive
same,Potency,[6],inactive
same,Potency,[7],inactive
same,Potency,[8],inactive
same,Potency,[9],inactive
same,Potency,[10],inactive
C=CCN1CC[C@]23CCCC[C@H]2[C@H]1Cc1ccc(O)cc13,Potency,[1],inactive
same,Potency,[2],inactive
same,Potency,[3],inactive
same,Potency,[4],inactive
same,Potency,[5],inactive
same,Potency,[6],inactive
same,Potency,[7],inactive
same,Potency,[8],inactive
same,Potency,[9],inactive
same,Potency,[10],inactive
Cc1ccc(S(=O)(=O)N[C@@H](CCCCN)C(=O)CCl)cc1,Potency,[1],inactive
same,Potency,[2],inactive
same,Potency,[3],inactive
same,Potency,[4],inactive
same,Potency,[5],inactive
same,Potency,[6],inactive
same,Potency,[7],inactive
same,Potency,[8],inactive
same,Potency,[9],inactive
same,Potency,[10],inactive
O=c1[nH]c2ccccc2n1C1CCNCC1,Potency,[1],inactive
same,Potency,[2],inactive
same,Potency,[3],inactive
same,Potency,[4],inactive
same,Potency,[5],inactive
same,Potency,[6],inactive
same,Potency,[7],inactive
same,Potency,[10],inactive
CC1NCCOC1c1ccccc1 (centres undefined),Potency,[1],inactive
same,Potency,[2],inactive
same,Potency,[3],inactive
same,Potency,[4],inactive
same,Potency,[5],inactive
same,Potency,[6],inactive
same,Potency,[7],inactive
same,Potency,[8],inactive
same,Potency,[9],inactive
same,Potency,[10],inactive
ClCC1CO1 (centres undefined),Potency,[1],inactive
same,Potency,[2],inactive
same,Potency,[3],inactive
same,Potency,[4],inactive
same,Potency,[5],inactive
same,Potency,[6],inactive
same,Potency,[7],inactive
same,Potency,[8],inactive
same,Potency,[9],inactive
same,Potency,[10],inactive
CCNc1nc(NCC)nc(SC)n1,Potency,[1],inactive
same,Potency,[2],inactive
same,Potency,[3],inactive
same,Potency,[4],inactive
same,Potency,[5],inactive
same,Potency,[6],inactive
same,Potency,[7],inactive
same,Potency,[10],inactive
C=CCC1(C(C)CC)C(=O)NC(=O)NC1=O (centres undefined),Potency,[1],inactive
same,Potency,[2],inactive
same,Potency,[3],inactive
same,Potency,[4],inactive
same,Potency,[5],inactive
same,Potency,[6],inactive
same,Potency,[7],inactive
same,Potency,[10],inactive
CCCCS(=O)(=O)Cl,Potency,[1],inactive
same,Potency,[2],inactive
same,Potency,[3],inactive
same,Potency,[4],inactive
same,Potency,[5],inactive
same,Potency,[6],inactive
same,Potency,[7],inactive
same,Potency,[8],inactive
same,Potency,[9],inactive
same,Potency,[10],inactive
CCC(C)C(C)(COC(N)=O)COC(N)=O (centres undefined),Potency,[1],inactive
same,Potency,[2],inactive
same,Potency,[3],inactive
same,Potency,[4],inactive
same,Potency,[5],inactive
same,Potency,[6],inactive
same,Potency,[7],inactive
same,Potency,[8],inactive
same,Potency,[9],inactive
same,Potency,[10],inactive
O=P(O)(O)c1ccccc1,Potency,[1],inactive
same,Potency,[2],inactive
same,Potency,[3],inactive
same,Potency,[4],inactive
same,Potency,[5],inactive
same,Potency,[6],inactive
same,Potency,[7],inactive
same,Potency,[10],inactive
CC(O)CCl (centres undefined),Potency,[1],inactive
same,Potency,[2],inactive
same,Potency,[3],inactive
same,Potency,[4],inactive
same,Potency,[5],inactive
same,Potency,[6],inactive
same,Potency,[7],inactive
same,Potency,[10],inactive
C#CCOC(=O)/C=C(C)/C=C/CC(C)CCCC(C)C (centres undefined),Potency,[1],inactive
same,Potency,[2],inactive
same,Potency,[3],inactive
same,Potency,[4],inactive
same,Potency,[5],inactive
same,Potency,[6],inactive
same,Potency,[7],inactive
same,Potency,[8],inactive
same,Potency,[9],inactive
same,Potency,[10],inactive
COc1ccccc1OC,Potency,[1],inactive
same,Potency,[2],inactive
same,Potency,[3],inactive
same,Potency,[4],inactive
same,Potency,[5],inactive
same,Potency,[6],inactive
same,Potency,[7],inactive
same,Potency,[8],inactive
same,Potency,[9],inactive
same,Potency,[10],inactive
COc1ccc(C=O)cc1O,Potency,[1],inactive
same,Potency,[2],inactive
same,Potency,[3],inactive
same,Potency,[4],inactive
same,Potency,[5],inactive
same,Potency,[6],inactive
same,Potency,[7],inactive
same,Potency,[9],inactive
same,Potency,[10],inactive
